Data taken from the supplement of paper PMC11732987, “Enantioselective OTUD7B fragment discovery through chemoproteomics screening and high-throughput optimisation” (Communications Chemistry, 2025).

Assays:
Assay in all cases: log2 ratio of Biotin-Ahx-Ub-VS probe labelling (fragment/DMSO); higher = less target engagement (more negative = stronger competition), active = hit call of the paper (q ≤ 0.05, log2 ratio ≤ -1)
Details in all cases: compound concentration: 200 uM; treatment time: 3 h
OTUD6B = target: T1, OTUD6B (UniProt Q8N6M0)
T1 sequence (whole entry): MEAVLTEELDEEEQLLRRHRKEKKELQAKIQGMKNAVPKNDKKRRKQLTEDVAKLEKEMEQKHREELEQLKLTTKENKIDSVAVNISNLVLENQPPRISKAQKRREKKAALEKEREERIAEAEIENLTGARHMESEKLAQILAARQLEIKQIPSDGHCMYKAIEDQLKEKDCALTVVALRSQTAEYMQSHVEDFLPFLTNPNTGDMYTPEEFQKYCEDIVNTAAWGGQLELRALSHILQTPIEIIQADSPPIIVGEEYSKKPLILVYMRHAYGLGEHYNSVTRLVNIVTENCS
Method in brief: (§1)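 The table lists average log2 ratios of fragment over vehicle, from an unpaired t-test on global-median-normalised Spectronaut label-free quantities. Proteins with ≥2 unique peptides were used. Samples were HEK293T lysate (495 µg) treated in triplicate with fragment at 200 µM or vehicle for 3 h, then with Biotin-Ahx-Ub-VS (0.5 µM final) for 1 h, with labelled DUBs NeutrAvidin-enriched and run by diaPASEF LC-MS/MS.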

OTUD7B = target: T2, OTUD7B (UniProt Q6GQQ9)
T2 sequence (whole entry): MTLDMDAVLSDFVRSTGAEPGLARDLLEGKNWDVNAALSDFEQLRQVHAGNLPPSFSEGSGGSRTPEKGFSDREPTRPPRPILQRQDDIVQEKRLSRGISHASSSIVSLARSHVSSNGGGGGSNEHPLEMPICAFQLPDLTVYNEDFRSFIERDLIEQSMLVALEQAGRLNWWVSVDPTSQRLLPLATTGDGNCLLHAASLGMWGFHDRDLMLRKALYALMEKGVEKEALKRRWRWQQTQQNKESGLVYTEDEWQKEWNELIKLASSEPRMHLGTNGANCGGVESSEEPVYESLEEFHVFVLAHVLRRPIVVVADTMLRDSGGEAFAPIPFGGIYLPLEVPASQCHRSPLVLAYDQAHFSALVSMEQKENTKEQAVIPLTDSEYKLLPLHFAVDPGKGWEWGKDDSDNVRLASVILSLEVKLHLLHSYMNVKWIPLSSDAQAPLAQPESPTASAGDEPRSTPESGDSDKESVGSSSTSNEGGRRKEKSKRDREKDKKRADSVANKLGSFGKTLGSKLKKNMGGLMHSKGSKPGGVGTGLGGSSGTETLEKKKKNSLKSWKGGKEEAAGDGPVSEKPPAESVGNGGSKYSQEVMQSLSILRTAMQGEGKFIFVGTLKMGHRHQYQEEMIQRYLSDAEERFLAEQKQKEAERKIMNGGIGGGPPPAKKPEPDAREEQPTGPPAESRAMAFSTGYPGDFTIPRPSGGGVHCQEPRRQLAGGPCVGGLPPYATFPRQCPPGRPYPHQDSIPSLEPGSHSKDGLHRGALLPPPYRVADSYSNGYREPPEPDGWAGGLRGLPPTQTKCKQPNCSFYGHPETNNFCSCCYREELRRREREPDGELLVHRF
Method in brief: as §1

PRPF8 = PRPF8 (UniProt Q6P2Q9)
Method in brief: as §1

PSMD7 = target: T3, PSMD7 (UniProt P51665)
T3 sequence (whole entry): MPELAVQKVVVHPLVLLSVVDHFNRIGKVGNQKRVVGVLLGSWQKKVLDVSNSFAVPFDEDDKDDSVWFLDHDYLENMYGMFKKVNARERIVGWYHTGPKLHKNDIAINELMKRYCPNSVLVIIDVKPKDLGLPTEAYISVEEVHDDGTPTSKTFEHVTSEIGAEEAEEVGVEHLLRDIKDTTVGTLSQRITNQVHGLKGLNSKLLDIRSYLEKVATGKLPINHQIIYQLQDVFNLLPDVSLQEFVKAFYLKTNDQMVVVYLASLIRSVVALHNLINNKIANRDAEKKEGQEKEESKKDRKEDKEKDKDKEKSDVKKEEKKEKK
Method in brief: as §1

UCHL1 = UCHL1 (UniProt P09936)
Method in brief: as §1

UCHL3 = target: T4, UCHL3 (UniProt P15374)
T4 sequence (whole entry): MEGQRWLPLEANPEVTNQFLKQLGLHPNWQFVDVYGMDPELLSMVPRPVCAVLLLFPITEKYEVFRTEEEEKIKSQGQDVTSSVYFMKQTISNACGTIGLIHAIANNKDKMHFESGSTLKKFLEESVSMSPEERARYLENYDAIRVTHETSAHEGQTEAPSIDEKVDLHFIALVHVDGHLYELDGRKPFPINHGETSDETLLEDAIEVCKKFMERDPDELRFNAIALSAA
Method in brief: as §1

UCHL5 = target: T5, UCHL5 (UniProt Q9Y5K5)
T5 sequence (whole entry): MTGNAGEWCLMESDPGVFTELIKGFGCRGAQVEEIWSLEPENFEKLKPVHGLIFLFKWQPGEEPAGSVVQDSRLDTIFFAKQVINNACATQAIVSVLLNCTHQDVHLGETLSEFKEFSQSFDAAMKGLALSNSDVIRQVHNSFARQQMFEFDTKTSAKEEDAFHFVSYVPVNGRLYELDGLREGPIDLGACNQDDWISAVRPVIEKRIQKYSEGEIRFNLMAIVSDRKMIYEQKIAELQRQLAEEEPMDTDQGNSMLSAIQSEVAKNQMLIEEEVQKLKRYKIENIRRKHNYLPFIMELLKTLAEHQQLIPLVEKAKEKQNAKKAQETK
Method in brief: as §1

USP10 = USP10 (UniProt Q14694)
Method in brief: as §1

USP15 = target: T6, USP15 (UniProt Q9Y4E8)
T6 sequence (whole entry): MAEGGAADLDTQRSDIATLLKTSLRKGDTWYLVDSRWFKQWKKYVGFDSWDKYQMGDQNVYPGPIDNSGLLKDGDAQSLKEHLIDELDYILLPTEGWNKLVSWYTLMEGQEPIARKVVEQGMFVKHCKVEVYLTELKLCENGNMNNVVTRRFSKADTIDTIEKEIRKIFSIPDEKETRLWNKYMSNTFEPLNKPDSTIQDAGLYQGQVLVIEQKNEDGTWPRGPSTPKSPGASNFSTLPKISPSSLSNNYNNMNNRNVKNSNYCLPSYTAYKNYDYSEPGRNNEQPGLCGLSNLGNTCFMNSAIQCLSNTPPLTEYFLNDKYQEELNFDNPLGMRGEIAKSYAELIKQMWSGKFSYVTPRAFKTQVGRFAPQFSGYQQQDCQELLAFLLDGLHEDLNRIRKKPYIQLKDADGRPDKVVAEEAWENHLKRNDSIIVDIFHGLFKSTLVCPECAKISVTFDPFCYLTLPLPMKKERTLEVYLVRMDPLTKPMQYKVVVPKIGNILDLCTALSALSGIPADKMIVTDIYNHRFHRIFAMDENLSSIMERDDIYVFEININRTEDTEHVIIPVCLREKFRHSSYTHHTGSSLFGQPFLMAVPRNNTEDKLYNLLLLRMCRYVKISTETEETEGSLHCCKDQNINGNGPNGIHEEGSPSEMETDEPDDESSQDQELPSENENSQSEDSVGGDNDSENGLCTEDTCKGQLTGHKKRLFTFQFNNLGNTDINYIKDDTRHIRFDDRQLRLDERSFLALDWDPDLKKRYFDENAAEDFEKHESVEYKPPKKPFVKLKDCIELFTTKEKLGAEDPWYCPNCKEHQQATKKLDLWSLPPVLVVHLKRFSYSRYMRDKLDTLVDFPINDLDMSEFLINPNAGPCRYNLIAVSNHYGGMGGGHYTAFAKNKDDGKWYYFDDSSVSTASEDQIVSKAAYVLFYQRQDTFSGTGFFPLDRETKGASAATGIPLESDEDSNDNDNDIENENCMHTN
Method in brief: as §1

USP16 = USP16 (UniProt Q9Y5T5)
Method in brief: as §1

Measured: log2 ratio of Biotin-Ahx-Ub-VS probe labelling

Chain of UCHL1 (P09936 whole entry, looked up): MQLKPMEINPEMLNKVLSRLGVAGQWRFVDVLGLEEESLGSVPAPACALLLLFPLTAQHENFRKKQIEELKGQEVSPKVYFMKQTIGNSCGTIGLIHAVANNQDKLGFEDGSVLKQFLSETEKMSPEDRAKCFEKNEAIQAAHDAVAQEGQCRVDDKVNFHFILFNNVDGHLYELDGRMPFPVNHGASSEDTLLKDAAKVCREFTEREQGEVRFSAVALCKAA
Chain of USP16 (Q9Y5T5 whole entry, looked up): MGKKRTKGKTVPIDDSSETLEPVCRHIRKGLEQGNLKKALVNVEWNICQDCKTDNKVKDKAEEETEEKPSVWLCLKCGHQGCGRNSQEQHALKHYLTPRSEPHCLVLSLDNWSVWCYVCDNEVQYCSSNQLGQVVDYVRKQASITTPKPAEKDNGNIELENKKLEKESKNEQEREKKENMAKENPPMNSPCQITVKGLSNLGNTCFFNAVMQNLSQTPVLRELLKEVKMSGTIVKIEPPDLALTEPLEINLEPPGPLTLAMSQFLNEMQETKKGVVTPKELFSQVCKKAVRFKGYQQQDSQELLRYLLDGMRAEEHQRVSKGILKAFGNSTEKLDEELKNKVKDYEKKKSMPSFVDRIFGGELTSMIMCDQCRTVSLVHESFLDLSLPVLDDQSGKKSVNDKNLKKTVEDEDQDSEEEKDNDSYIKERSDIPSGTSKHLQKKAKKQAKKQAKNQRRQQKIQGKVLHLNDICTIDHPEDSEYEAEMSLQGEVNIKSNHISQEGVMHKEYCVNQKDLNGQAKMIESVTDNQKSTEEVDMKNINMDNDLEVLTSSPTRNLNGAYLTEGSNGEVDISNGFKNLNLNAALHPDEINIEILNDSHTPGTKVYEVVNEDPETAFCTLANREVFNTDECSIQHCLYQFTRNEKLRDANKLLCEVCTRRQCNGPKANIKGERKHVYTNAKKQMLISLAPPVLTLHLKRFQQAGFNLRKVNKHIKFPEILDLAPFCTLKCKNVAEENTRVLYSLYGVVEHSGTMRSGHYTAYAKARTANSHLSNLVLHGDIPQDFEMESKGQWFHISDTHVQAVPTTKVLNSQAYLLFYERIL
Chain of USP10 (Q14694 whole entry): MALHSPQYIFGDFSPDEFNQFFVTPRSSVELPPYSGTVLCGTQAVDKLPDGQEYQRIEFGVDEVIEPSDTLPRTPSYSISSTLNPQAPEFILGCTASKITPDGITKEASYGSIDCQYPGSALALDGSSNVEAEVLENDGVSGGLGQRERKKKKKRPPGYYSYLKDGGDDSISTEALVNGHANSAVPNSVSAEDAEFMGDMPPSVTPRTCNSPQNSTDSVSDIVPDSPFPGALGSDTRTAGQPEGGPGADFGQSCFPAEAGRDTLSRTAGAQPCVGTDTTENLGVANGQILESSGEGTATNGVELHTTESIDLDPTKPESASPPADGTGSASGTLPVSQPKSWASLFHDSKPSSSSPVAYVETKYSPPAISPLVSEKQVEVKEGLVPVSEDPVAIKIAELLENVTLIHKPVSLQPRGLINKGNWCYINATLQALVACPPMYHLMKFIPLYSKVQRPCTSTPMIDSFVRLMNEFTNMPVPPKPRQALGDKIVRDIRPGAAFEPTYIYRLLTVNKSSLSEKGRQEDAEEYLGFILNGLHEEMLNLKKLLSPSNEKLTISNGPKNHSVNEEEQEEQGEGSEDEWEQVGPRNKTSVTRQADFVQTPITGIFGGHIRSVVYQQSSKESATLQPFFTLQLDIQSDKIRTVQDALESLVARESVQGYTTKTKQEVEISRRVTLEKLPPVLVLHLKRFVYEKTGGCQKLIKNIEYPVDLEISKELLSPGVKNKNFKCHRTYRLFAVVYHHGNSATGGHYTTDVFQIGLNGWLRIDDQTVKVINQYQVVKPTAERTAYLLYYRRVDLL

O=C(CCl)NCc1cccc(N2CCCC2=O)c1
inactive: OTUD6B 0.058 | OTUD7B -0.585 | PRPF8 -0.0281 | PSMD7 -0.0566 | UCHL1 -0.979 | UCHL3 0.302 | UCHL5 -0.112 | USP10 0.0755 | USP15 0.049
active: USP16 -1
